# The panel holds about 83,000 compounds, 20% with a hit somewhere; the sample as a whole holds those more often.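 Cells were grown in 96-well plates and exposed to the test compound at a single concentration for 48 hours; results are reported as percent growth, with values below 10 considered active.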 Calls of active or inactive are those of the source.
# Tested on: 786-0 renal
# Assay: NCI-60 one-dose screen, 48 h (100 = growth as untreated, 0 = no growth, -100 = all killed)
# Conditions: 10 µM unless noted
row,Structure (SMILES),growth
1,C[C@]12CC[C@@H]3c4cc(O)c(O)cc4CC[C@H]3[C@@H]1CC[C@@H]2O,43% (inactive)
2,CCCOC(=O)C1(O)CCCC1,105% (inactive)
3,COC1=CC(c2ccc[nH]2)=N/C1=C\c1[nH]c(C)c(C(=O)CCCCC(=O)NCc2ccccc2)c1C,18.9% (inactive)
4,O=C(NNC(=S)Nc1ccccc1)c1ccccn1,22.6% (inactive)
5,COc1cc(NC(=O)CCl)ccc(=O)c1,106% (inactive)
6,COc1ccc(S(=O)(=O)N2CCN(c3cc4c(cc3F)c(=O)c(C(=O)O)cn4C3CC3)CC2)c(OC)c1,91.5% (inactive)
7,COc1ccc(Cn2cc(COc3cc(/C=C/C(=O)c4cc(OC)c(OC)c(OC)c4)ccc3OC)nn2)cc1,81% (inactive)
8,COc1cc(C(=O)OCCCCCCCCCCC[P+](c2ccccc2)(c2ccccc2)c2ccccc2)ccc1O,5.62% (active)
9,CC(C(=O)n1cc(-c2ccccc2)c(-c2ccccc2)c1)c1ccccc1 (stereo not drawn),98% (inactive)
10,C=CCOc1cccc(/C=C/C(=O)c2sc(Nc3cccnc3)nc2C)c1,51.7% (inactive)
11,O=C(CCCn1c(=O)c2sc3ccccc3c2n2nnc(-c3ccccc3)c12)NCCc1cnc[nH]1,-77.7% (active)
12,CCC1CCc2nc3sc(C(=O)Nc4cccc(C)c4)c(N)c3cc2C1 (stereo not drawn),94.9% (inactive)
13,Cc1cccc(NC(=O)c2sc3nc4c(cc3c2N)CCCC4)c1,59.8% (inactive)
14,COc1ccc(-c2cn[nH]c2-c2cc(OC)c3c(c2)OCCO3)cc1,33% (inactive)
15,CC(C)C[C@H](NC(=O)Cn1ccc(NCc2ccccc2)cc1=O)B(O)O,20.6% (inactive)
16,CC[C@H](C)[C@H]1NC(=O)[C@@H](N[C@](C)(O)[C@@H](N)CC(C)C)[C@@H](C)OC(=O)[C@H](Cc2ccc(OC)cc2)N(C)C(=O)[C@@H]2CCCN2C(=O)[C@H](CC(C)C)NC(=O)[C@@H](C)C(=O)[C@H](C(C)C)OC(=O)C[C@@H]1O,-25.5% (active)
17,CCNC(=O)C1CCCN1C(=O)C(CCCN=C(N)N)NC(=O)C(CC(C)C)NC(=O)C(CC(C)C)NC(=O)C(Cc1ccc(O)cc1)NC(=O)C(CO)NC(=O)C(Cc1c[nH]c2ccccc12)NC(=O)C(Cc1cnc[nH]1)NC(=O)C1CCC(=O)N1 (stereo not drawn),104% (inactive)

row,Structure (SMILES),growth
1,COC(=O)c1cc(-c2cccs2)c(C#N)c(N)c1C#N,100% (inactive)
2,O=C1N=C(c2c(-c3[nH]c(=O)c4ccc(Br)cc4c3O)c(O)c3ccccc3c2O)C(=O)c2cc(Br)ccc21,-63.2% (active)
3,CC[C@]1(O)C[C@@H]2CN(Cc3c([nH]c4ccccc34)[C@@](C(=O)OC)(c3cc4c(cc3OC)N(C)[C@H]3[C@@](O)(C(=O)OC)[C@H](OC(C)=O)[C@]5(CC)[C@@H]6C[C@@H]6CN6CC[C@]43[C@@H]65)C2)C1,21.4% (inactive)
4,CCOC(=O)[C@H](CSSc1ncnc2cc[nH]c12)NC(=O)[C@@H](C)c1ccc2cc(OC)ccc2c1,25.5% (inactive)
5,Cc1nc(Nc2cccnc2)sc1C(=O)/C=C/c1ccc(F)cc1,13.8% (inactive)
6,COc1ccc(C2=CC(c3ccc(Oc4ccnc5cc(Cl)ccc45)c(OC)c3)c3c(nc(OC)[nH]c3=O)N2)cc1 (stereo not drawn),80.3% (inactive)
7,COc1ccccc1CNCCCN1C(=O)c2ccc3c4c(ccc(c24)C1=O)C(=O)N(CCCNCCCCNCCCCN)C3=O,23.3% (inactive)
8,Cc1cc(C)c(S(=O)(=O)N2CCN(c3cc4c(cc3F)c(=O)c(C(=O)O)cn4C3CC3)CC2)c(C)c1,75.6% (inactive)
9,COc1ccc(C(=O)/C=C/c2cc(C(=O)c3cc(OC)c(OC)c(OC)c3)ccc2OC)cc1,89.4% (inactive)
10,NC(=O)NC(=O)/C=C/C(=O)OCCCl,125% (inactive)
11,COc1cc2nc(N3CCC[C@@H](NC4=CC(=O)c5ccccc5C4=O)C3)nc(N)c2cc1OC,94.7% (inactive)
12,O=S(=O)(c1ccccc1)n1ccc(-c2ccc3c(c2)CCO3)n1,90.3% (inactive)
13,O=C(CNc1ccc(Cl)cc1)Nc1ccc(-c2nc3ccccc3s2)cc1,27% (inactive)
14,COc1ccc(/C=C2\CCCC3=C2NC(C)=NC3c2ccc(OC)c(OC)c2)cc1OC (stereo not drawn),9.19% (active)
15,COc1cc(OC)c(C(=O)/C=C/c2ccc(C(F)(F)F)cc2)c(OC)c1,45.4% (inactive)
16,O=C(CCl)NCCNc1nccc(Nc2ccc(S(=O)(=O)Nc3ccccn3)cc2)n1,-34.5% (active)

# Reference: PubChem BioAssay (NCI)
